# Results as given in PubChem BioAssay (EPA / NIEHS).
# Results filed as inconclusive are left out. Calls of active or inactive are those of the source. How the source made its calls: active means hit-call score of the fitted dose curve at least 0.9, where 1 is the maximum; inconclusive means response in the unintended direction; inactive means score below 0.9.
# Assays:
# [1] = system: guinea pig Dopamine Transporter (DAT), gene 100714898; test: NVS_TR_gDAT: NovaScreen (NVS) Transporter Assay for guinea pig Dopamine Transporter (DAT) (AID 2283369);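 further: active compounds lower bound radioligand signal relative to DMSO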
# In short: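 Cell-free striatal membrane prep (guinea pig), 2 h exposure, filtration + scintillation readout of radioligand binding. Single-point 25 uM duplicate; actives rerun singleton, top conc 50 uM.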
# [2] = biological target: human Dopamine Transporter (DAT), SLC6A3 (gene 6531) (UniProt Q01959); test: NVS_TR_hDAT: NovaScreen (NVS) Transporter Assay for human Dopamine Transporter (DAT) (AID 2283374);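 further: activity means loss of bound radioligand signal relative to DMSO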
# In short: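 hDAT membranes + tritiated/iodinated radioligand, competitive displacement; 1 h; filter scintillation readout. Single conc 25 uM (duplicate), then conc-response for actives. DMSO = negative control.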
# [3] = biological target: Norway rat Vesicular Monoamine Transporter (VMAT2), neurotransmitter transporter, Slc18a2 (gene 25549) (UniProt Q01827); test: NVS_TR_rVMAT2: NovaScreen (NVS) Transporter Assay for Norway rat Vesicular Monoamine Transporter (VMAT2), neurotransmitter transporter (AID 2283376);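 further: actives lower the bound radioligand signal below the DMSO level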
# In short: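 Filter-based scintillation counting of radioligand bound to rat forebrain-derived VMAT2 protein, cell-free, 1 h post-dose. Signal loss relative to DMSO control scored; single-concentration duplicate screen (25 uM) followed by concentration-response testing of actives.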
# [4] = biological target: rat Serotonin Transporter (SERT), Slc6a4 (gene 25553) (UniProt P31652); test: NVS_TR_rSERT: NovaScreen (NVS) Transporter Assay for rat Serotonin Transporter (SERT) (AID 2283375)
# In short: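 Radioligand displacement, filter scintillation readout; rat forebrain membrane prep, 1 h post-dose. Single-conc 25 uM duplicate screen, then concentration-response on actives. Loss of signal vs DMSO baseline.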
# [5] = biological target: Estrogen receptor beta (Homo sapiens) (UniProt Q92731); test: OT_ER_ERbERb_0480: Odyssey Thera (OT) 8-hour HEK293T Protein-Complementation Assay for Estrogen Receptor-beta/-beta Homodimer (AID 2283357);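 further: active means signal gain over DMSO baseline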
# In short: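 Homodimerization of ER-beta LBD measured by protein-fragment complementation in HEK293T; 8 h dosing; fixed, Draq5 counterstain; fluorescence intensity gain over DMSO baseline, positive fitting direction; laser scanning cytometry.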
# [6] = biological target: human Peroxisome Proliferator-activated Receptor alpha (PPARa), PPARA (gene 5465) (UniProt Q07869); test: NVS_NR_hPPARa: NovaScreen (NVS) Nuclear Receptor Binding Assay for human Peroxisome Proliferator-activated Receptor alpha (PPARa) (AID 2283359);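 further: activity means loss of TR-FRET signal versus DMSO baseline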
# In short: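 TR-FRET signal measured at 1 h post-dosing; loss-of-signal versus DMSO negative control taken as activity. Extracted gene-protein, cell-free format. Initial single-point duplicates at 25 uM, then concentration-response retests.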
# [7] = biological target: Nuclear receptor subfamily 1 group I member 2 (Homo sapiens) (UniProt O75469); test: NVS_NR_hPXR: NovaScreen (NVS) Nuclear Receptor Binding Assay for human Pregnane X Receptor (PXR) (AID 2283365);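 further: a drop in FRET signal versus DMSO baseline means the compound binds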
# In short: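 TR-FRET signal read at 2 h in a cell-free human PXR binding format. DMSO served as negative control and baseline; activity scored as signal loss. Single-concentration duplicate screen (25 uM), then concentration-response follow-up.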
# [8] = biological target: Peroxisome proliferator-activated receptor gamma (Homo sapiens) (UniProt P37231); test: NVS_NR_hPPARg: NovaScreen (NVS) Nuclear Receptor Binding Assay for human Peroxisome Proliferator-activated Receptor gamma (PPARg) (AID 2283370)
# In short: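 FP read-out, 2 h post-dose, cell-free extracted receptor protein. Signal loss vs DMSO negative control = binding activity. Single-conc duplicate HTS at 25 uM; concentration-response follow-up for actives.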
# [9] = biological target: Retinoic acid receptor alpha (Homo sapiens) (UniProt P10276); test: NVS_NR_hRARa_Agonist: NovaScreen (NVS) Nuclear Receptor Binding Assay for human Retinoic Acid Alpha Receptor Agonism (RAR) (AID 2283361)
# In short: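 TR-FRET signal, 2 h post-dosing; cell-free extracted protein; DMSO = baseline, positive fitting direction; 25 uM single-point duplicate, then concentration series for actives.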
# Sequence of Nuclear receptor subfamily 1 group I member 2 (Homo sapiens) (O75469 whole entry, looked up): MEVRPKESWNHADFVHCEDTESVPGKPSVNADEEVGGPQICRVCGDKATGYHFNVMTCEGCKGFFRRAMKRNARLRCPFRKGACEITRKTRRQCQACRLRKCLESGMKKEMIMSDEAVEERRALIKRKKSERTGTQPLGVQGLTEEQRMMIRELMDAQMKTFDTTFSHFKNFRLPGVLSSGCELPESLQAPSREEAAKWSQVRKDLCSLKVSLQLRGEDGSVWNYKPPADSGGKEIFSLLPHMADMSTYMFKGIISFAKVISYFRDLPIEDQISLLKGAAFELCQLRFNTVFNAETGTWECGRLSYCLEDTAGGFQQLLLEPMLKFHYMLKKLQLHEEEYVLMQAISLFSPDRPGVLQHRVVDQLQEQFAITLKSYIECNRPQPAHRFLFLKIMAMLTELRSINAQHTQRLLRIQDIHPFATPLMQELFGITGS
# Sequence of Estrogen receptor beta (Homo sapiens) (Q92731 whole entry, looked up, the tested form may be a part): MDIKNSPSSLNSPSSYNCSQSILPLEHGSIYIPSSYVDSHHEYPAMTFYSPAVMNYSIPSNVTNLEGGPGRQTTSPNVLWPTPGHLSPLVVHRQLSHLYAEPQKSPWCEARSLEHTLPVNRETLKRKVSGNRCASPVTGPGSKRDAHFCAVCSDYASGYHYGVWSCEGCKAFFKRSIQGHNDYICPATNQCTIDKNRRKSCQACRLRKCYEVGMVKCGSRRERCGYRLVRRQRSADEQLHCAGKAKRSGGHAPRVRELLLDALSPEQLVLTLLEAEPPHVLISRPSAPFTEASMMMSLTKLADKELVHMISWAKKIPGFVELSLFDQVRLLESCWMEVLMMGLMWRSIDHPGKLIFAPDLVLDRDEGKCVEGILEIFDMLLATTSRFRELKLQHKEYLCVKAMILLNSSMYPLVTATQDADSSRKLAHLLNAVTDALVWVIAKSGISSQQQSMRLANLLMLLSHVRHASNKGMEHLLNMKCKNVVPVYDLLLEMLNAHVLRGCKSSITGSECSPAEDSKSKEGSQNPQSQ
# Sequence of human Dopamine Transporter (DAT), SLC6A3 (gene 6531) (Q01959 whole entry, looked up): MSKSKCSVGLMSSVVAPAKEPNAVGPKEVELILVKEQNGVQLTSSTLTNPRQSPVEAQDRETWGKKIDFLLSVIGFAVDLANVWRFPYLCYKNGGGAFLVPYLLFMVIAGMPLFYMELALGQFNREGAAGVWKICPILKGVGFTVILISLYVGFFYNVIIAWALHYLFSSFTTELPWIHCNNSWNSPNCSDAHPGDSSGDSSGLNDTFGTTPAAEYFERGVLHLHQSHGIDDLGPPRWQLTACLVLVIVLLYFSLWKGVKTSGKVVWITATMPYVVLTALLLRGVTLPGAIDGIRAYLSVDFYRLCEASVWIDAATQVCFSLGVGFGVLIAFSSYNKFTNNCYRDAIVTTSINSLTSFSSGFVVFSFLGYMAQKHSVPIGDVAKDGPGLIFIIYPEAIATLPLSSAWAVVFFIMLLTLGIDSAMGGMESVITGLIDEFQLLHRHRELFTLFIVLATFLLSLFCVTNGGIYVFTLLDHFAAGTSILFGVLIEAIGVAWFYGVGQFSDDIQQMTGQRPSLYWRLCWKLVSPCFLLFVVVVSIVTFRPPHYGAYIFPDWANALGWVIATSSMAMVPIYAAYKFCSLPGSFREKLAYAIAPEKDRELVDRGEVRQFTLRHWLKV
# Sequence of rat Serotonin Transporter (SERT), Slc6a4 (gene 25553) (P31652 whole entry, looked up): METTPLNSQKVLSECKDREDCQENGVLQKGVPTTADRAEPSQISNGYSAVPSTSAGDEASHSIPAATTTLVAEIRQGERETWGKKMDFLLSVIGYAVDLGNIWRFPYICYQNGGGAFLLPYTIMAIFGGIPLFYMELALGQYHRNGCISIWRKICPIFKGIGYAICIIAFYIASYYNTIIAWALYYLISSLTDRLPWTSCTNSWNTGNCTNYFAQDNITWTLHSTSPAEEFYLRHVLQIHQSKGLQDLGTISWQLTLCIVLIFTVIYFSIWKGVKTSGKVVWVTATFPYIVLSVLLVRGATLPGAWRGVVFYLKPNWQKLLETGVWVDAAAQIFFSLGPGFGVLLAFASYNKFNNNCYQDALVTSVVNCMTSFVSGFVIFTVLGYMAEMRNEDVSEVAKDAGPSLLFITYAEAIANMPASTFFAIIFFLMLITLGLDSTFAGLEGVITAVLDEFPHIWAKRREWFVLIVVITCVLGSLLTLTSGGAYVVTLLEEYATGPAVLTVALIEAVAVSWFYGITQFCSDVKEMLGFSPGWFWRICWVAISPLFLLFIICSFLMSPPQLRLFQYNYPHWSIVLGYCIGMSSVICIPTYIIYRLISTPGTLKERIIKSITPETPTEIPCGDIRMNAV
# Sequence of Retinoic acid receptor alpha (Homo sapiens) (P10276 whole entry, looked up): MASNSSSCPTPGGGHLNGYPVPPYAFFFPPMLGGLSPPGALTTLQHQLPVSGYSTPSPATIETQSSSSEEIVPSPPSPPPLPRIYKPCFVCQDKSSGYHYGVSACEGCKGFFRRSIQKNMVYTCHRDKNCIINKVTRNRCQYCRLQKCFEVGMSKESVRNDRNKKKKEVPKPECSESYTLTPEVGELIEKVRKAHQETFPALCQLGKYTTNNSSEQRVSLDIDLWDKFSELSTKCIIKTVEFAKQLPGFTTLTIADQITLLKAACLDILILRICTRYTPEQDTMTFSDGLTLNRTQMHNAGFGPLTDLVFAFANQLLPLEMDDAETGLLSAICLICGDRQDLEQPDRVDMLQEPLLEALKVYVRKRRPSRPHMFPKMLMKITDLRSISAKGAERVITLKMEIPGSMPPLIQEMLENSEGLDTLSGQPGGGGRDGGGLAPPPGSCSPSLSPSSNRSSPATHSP
# Sequence of Norway rat Vesicular Monoamine Transporter (VMAT2), neurotransmitter transporter, Slc18a2 (gene 25549) (Q01827 whole entry, looked up): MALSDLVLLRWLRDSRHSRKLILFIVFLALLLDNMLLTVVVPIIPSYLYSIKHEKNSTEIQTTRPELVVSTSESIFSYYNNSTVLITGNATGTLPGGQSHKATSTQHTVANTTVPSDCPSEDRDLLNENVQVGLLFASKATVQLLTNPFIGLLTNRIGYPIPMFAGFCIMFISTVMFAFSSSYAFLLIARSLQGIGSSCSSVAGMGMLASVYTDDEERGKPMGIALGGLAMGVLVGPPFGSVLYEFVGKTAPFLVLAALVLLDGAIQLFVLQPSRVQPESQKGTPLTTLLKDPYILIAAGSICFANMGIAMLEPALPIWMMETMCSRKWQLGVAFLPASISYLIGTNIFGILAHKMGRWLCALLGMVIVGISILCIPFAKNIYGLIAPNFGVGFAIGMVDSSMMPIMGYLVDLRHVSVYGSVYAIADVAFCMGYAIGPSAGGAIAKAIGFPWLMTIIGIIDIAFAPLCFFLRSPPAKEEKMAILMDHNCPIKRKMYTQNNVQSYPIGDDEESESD
# Sequence of Peroxisome proliferator-activated receptor gamma (Homo sapiens) (P37231 whole entry, looked up): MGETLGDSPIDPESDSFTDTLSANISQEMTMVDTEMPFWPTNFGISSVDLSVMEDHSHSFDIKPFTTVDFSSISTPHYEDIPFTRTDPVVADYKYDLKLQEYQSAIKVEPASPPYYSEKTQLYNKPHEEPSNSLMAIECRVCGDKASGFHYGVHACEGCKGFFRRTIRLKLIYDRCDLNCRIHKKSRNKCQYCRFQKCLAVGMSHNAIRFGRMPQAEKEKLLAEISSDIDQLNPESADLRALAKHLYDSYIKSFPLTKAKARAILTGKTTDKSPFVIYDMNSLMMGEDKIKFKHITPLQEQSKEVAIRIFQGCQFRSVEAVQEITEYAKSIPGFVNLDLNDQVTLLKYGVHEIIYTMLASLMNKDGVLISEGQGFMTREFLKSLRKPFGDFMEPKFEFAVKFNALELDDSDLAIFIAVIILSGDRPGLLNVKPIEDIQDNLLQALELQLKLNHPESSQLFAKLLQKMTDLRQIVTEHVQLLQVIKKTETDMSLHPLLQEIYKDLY
# Sequence of human Peroxisome Proliferator-activated Receptor alpha (PPARa), PPARA (gene 5465) (Q07869 whole entry, looked up): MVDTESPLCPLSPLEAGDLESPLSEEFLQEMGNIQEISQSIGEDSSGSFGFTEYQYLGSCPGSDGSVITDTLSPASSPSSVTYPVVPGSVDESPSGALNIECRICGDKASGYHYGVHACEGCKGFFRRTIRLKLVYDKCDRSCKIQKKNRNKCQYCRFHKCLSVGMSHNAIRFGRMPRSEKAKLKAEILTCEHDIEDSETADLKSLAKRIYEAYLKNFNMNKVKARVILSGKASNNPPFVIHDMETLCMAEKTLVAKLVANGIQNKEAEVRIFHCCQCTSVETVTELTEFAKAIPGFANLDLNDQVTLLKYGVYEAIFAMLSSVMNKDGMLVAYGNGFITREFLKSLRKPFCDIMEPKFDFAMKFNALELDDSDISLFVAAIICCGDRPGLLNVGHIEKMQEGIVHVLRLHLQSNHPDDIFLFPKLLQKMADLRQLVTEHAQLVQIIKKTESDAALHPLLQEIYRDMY
structure (smiles),measurement,setting,value
Oc1cccc(-c2ccccc2)c1,AC50,[1],13.9 µM (active)
same,AC50,[2],10.6 µM (active)
same,outcome,[3],inactive
Cc1ccc(CCl)cc1,AC50,[4],16.6 µM (active)
Cc1cc(C)cc(C)c1,outcome,[5],inactive
Cc1ccccc1OP(=O)(Oc1ccccc1)Oc1ccccc1,AC50,[1],13.9 µM (active)
same,AC50,[2],2.25 µM (active)
Cc1cc(Cl)ccc1O,AC50,[5],66.5 µM (active)
same,outcome,[6],inactive
Nc1nc(N)nc(Cl)n1,outcome,[4],inactive
O=c1[nH]c(=O)n(Cl)c(=O)n1Cl,outcome,[7],inactive
Oc1ccc(Cc2ccc(O)cc2)cc1,AC50,[1],10.1 µM (active)
same,AC50,[2],9.05 µM (active)
COc1ccccc1N,outcome,[8],inactive
CCOP(=S)(OCC)O/N=C(\C#N)c1ccccc1,AC50,[5],26.9 µM (active)
same,outcome,[7],inactive
O=C(O)C1(c2ccc3c(c2)OC[C@H](Cc2ccc(-c4ccccc4)cc2)[C@H]3O)CCCC1,outcome,[9],inactive
COc1nn(C(=O)NS(=O)(=O)c2ccccc2OC(F)(F)F)c(=O)n1C,outcome,[5],inactive
same,AC50,[7],23.4 µM (active)
